The source of these data is the supplement of paper PMC6555819.

Common to all, as to experiment: PBM binding z-score (relative to random genomic background probes); higher = stronger binding; sequences stand for … in GC…GCGATTGACAGCGTAGAATGAAGG
The subject of experiment [1] is FXR:RXRa (NR concentration 270 nM, RXRa partner concentration 90 nM). The gist of the method: (§1)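 Regression normalization was applied to scanned fluorescence from custom Agilent 4×180K protein-binding microarrays. Before scanning, arrays were incubated 1 h with ligand-free nuclear receptor dimers, and binding was detected with antibodies against each partner (one per run). Binding z-scores use the random background probes as reference.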

Experiment [2] has as its system LXRa:RXRa (NR concentration 270 nM, RXRa partner concentration 90 nM). The method, boiled down:
as §1

Experiment [3] deals with LXRa homodimer (NR concentration 270 nM). The gist of the method: as §1
The test system of experiment [4] is LXRb:RXRa (NR concentration 270 nM, RXRa partner concentration 90 nM). The method, boiled down: as §1
Experiment [5] relates to LXRb homodimer (NR concentration 270 nM). The method, boiled down: as §1
Experiment [6] concerns PPARa:RXRa (NR concentration 270 nM, RXRa partner concentration 90 nM). The method, boiled down:
as §1

Experiment [7] has as its system PPARg:RXRa (NR concentration 180 nM, RXRa partner concentration 90 nM). The method, boiled down:
as §1

For experiment [8], the system named is PPARg:RXRa 270nM:90nM, anti-RXR (NR concentration 270 nM, RXRa partner concentration 90 nM). The method, boiled down: as §1
Experiment [9] has as its system PPARg:RXRa 30nM:10nM, anti-RXR (NR concentration 30 nM, RXRa partner concentration 10 nM). The method, boiled down:
as §1

Experiment [10] relates to PPARg:RXRa 90nM:30nM, anti-RXR (NR concentration 90 nM, RXRa partner concentration 30 nM). The method, boiled down: as §1
The test system of experiment [11] is PPARg:RXRa DBDmut IVT, anti-RXR (DBD mutation: RXRa K156A/R161A, NR concentration 270 nM, RXRa partner concentration 90 nM). The gist of the method: as §1
Experiment [12] relates to PPARg:RXRa IVT, anti-PPARg (NR concentration 270 nM, RXRa partner concentration 90 nM). The gist of the method:
as §1

Experiment [13] relates to PPARg DBDmut:RXRa IVT, anti-PPARg (DBD mutation: PPARg1 K132A/R137A, NR concentration 270 nM, RXRa partner concentration 90 nM). The gist of the method:
as §1

For experiment [14], the system named is PPARg DBDmut IVT, anti-PPARg (DBD mutation: PPARg1 K132A/R137A, NR concentration 270 nM). The method, boiled down: as §1
In experiment [15] the test system is PPARg homodimer (NR concentration 180 nM). The gist of the method: as §1
Experiment [16] concerns PXR:RXRa (NR concentration 270 nM, RXRa partner concentration 90 nM). The method, boiled down: as §1
Experiment [17] relates to PXR homodimer (NR concentration 270 nM). The method, boiled down:
as §1

In experiment [18] the test system is RARa:RXR (NR concentration 270 nM, RXRa partner concentration 90 nM). The gist of the method: as §1
In experiment [19] the test system is RARa homodimer (NR concentration 270 nM). The gist of the method:
as §1

Experiment [20] relates to RARb:RXRa (NR concentration 270 nM, RXRa partner concentration 90 nM). The method, boiled down: as §1

As to GCGACTGAGGCAAAGCAGGTTACCATAAGGTTGG, the PBM binding z-score was -0.391 in experiment [1]; -0.493 in [2]; -0.444 in [3]; -0.567 in [4]; -1.32 in experiment [5]; -0.0233 in experiment [6]. The PBM binding z-score was 0.328 in experiment [7]; -0.42 in experiment [8]; -0.736 in experiment [9]; -0.693 in experiment [10]; 0.099 in experiment [11]; -0.228 in [12]. For the same sequence, the PBM binding z-score is -1.27 in experiment [13]; -1.26 in [14]; -0.646 in experiment [15]; -0.22 in experiment [16]; -0.398 in experiment [17]; 0.0827 in [18]. Further, the PBM binding z-score in experiment [19] was -0.323; in experiment [20], -0.412.
Take CCTAGTAGTTGACCATAAGGGCAACCGAAGCTCG: the PBM binding z-score in [1] is 0.577; in [2] it was 0.379; in [3], 0.118; in experiment [4], 0.228; in experiment [5] it was 0.0472; in [6] it was 0.369. The PBM binding z-score was 0.269 in [7]; 0.285 in [8]; -0.556 in [9]; 0.0396 in [10]; -0.333 in experiment [11]; 0.506 in [12]. Also, the PBM binding z-score was -0.485 in experiment [13]; -0.576 in experiment [14]; 1.26 in experiment [15]; 0.431 in [16]; 0.221 in experiment [17]; 0.651 in experiment [18]. Moreover, the PBM binding z-score was found to be 0.534 in experiment [19] and 1.49 in experiment [20].
For CGTACTGGGCCATCAGGTCATTGATATCAACGTT, the PBM binding z-score in [1] was 1.44; in experiment [2] it was 1.12; in experiment [3] it was 0.948; in experiment [4] it was 1.53; in experiment [5], -0.168; in experiment [6] it was 2.78. Besides, the PBM binding z-score was determined as 2.86 in [7]; 3.82 in [8]; 1.21 in experiment [9]; 3.32 in experiment [10]; 5.01 in experiment [11]; 4.86 in [12]. The PBM binding z-score in experiment [13] is 0.473; in experiment [14] it was -0.333; in experiment [15], 1.12; in experiment [16] it was 1.67; in [17], 0.831; in experiment [18] it was 1.88. Besides, the PBM binding z-score in experiment [19] was -0.122; in experiment [20], 1.93.
As for AGTCAAAGTTCAGGACGGGGTAACGTAAAGCACG, the PBM binding z-score was found to be 4.41 in experiment [1]; 4.06 in experiment [2]; 1.34 in [3]; 2.69 in experiment [4]; 1.48 in experiment [5]; 3.58 in experiment [6]. Moreover, the PBM binding z-score was 4.9 in experiment [7]; 5.07 in [8]; 2.19 in [9]; 4.12 in [10]; 0.312 in experiment [11]; 2.3 in [12]. The PBM binding z-score in experiment [13] was found to be 1.25; in [14] it was 1.24; in experiment [15], 1.87; in [16], 3.66; in [17], 1.28; in experiment [18], 3.45. Besides, the PBM binding z-score is 1.36 in [19] and 4.13 in experiment [20].
As for ATATGTAGGTTAGCTGCGGTCATTCAGACTAGGC, the PBM binding z-score was 1.46 in [1]; 5.96 in experiment [2]; 4.17 in [3]; 2.56 in experiment [4]; 0.134 in [5]; 2.82 in experiment [6]. For the same sequence, the PBM binding z-score in experiment [7] is 3.47; in experiment [8] it was 3.02; in experiment [9], 0.942; in [10], 2.27; in experiment [11], 6.89; in [12], 6.05. Also, the PBM binding z-score in experiment [13] came out at 1.21; in experiment [14] it was 1.12; in experiment [15], 0.698; in [16], 3.39; in [17] it was 0.151; in experiment [18] it was 1.21. Further, the PBM binding z-score in experiment [19] came out at 0.221; in experiment [20] it was 1.88.
Take TCGAGTAGGTTAGTCGGGTCATTCAGCCAACATA: the PBM binding z-score was 1.62 in [1]; 1.62 in experiment [2]; 0.312 in experiment [3]; 1.98 in experiment [4]; -0.941 in [5]; 3.14 in experiment [6]. Moreover, the PBM binding z-score turned out to be 1.39 in experiment [7]; 2.4 in experiment [8]; 1.36 in [9]; 1.95 in experiment [10]; 2.57 in [11]; 3.67 in experiment [12]. For the same sequence, the PBM binding z-score in experiment [13] was -0.174; in experiment [14], -0.903; in experiment [15] it was 1.13; in [16], 2.57; in experiment [17] it was 1.01; in experiment [18], 2.77. Besides, the PBM binding z-score was -0.535 in experiment [19] and 1.79 in experiment [20].
TTACCAAGGTGAGCTGAAGTCGTTGATCCAACTC: the PBM binding z-score is -0.293 in experiment [1]; -0.529 in [2]; -0.801 in experiment [3]; -0.542 in [4]; -1.23 in experiment [5]; 0.187 in experiment [6]. The PBM binding z-score in experiment [7] is -0.231; in [8], 0.143; in experiment [9], -0.185; in [10] it was 0.0287; in experiment [11], 0.859; in experiment [12], 1.48. Further, the PBM binding z-score in experiment [13] is -0.768; in experiment [14], -0.947; in experiment [15], -0.94; in experiment [16] it was -0.181; in experiment [17], -0.685; in experiment [18], -0.105. In addition, the PBM binding z-score was -0.713 in experiment [19] and 0.929 in experiment [20].
